p53 reactivator = restores transcriptional activity of mutant p53 | Potency, µM (highest dose often 92.2 µM), without a hit: at the highest dose activity change, positive = activation, hits mostly activators | AID 504706 | H1299 p53-A138V BP100-luciferase reporter, luminescence, 24 h | 320,000 compounds, 0.063% hits; further: potency means the concentration at half of the fitted maximal effect; % of control where 0% means no effect; nearly all actives have a fitted effect of over 45% in size
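H1299 (p53-null), stable ts p53-A138V + BP100-Luc; 1000 cells/well, Opti-MEM/10% FBS; cpd 4 pt, 1:5; 24 h, 37 deg C, 5% CO2; detection reagent 10 min RT; luminescence.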
RORgamma inh = inhibitors of mouse ROR gamma transcriptional activity; P51450; Drosophila S2 Gal4-RORgamma UAS-luciferase reporter, 20 h; Potency, µM (doses to about 53.6 µM), without a hit: top-dose activity change, negative = inhibition, actives largely listed as inhibitors; 310,000 compounds, 5.4% hits; AID 2551; further: potency means the concentration at half of the fitted maximal effect; on the % scale 0 is the no-effect control and ±100 the full control effect; nearly all actives have a fitted effect of over 60% in size
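Compounds are pin-transferred onto Drosophila Schneider cells expressing a copper-inducible Gal4–ROR gamma transactivation domain fusion. After 1 hr, copper sulfate is added to 700 uM final; luciferase is read 20 hr later.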
Six1-Eya2 inh = inhibitors of human Six1/Eya2 interaction | Q15475+O00167 | AlphaScreen GST-Six1/His-Eya2 binding, biochemical; active compounds read low | activity change, % (test concentration not listed) | 360,000 compounds, 0.56% hits; in the data active means activity change below about -65%; inconclusive means mostly about -30% to -63%; further: on the % scale 0 is the no-effect control and ±100 the full control effect
Target sequence (O00167 whole entry, looked up): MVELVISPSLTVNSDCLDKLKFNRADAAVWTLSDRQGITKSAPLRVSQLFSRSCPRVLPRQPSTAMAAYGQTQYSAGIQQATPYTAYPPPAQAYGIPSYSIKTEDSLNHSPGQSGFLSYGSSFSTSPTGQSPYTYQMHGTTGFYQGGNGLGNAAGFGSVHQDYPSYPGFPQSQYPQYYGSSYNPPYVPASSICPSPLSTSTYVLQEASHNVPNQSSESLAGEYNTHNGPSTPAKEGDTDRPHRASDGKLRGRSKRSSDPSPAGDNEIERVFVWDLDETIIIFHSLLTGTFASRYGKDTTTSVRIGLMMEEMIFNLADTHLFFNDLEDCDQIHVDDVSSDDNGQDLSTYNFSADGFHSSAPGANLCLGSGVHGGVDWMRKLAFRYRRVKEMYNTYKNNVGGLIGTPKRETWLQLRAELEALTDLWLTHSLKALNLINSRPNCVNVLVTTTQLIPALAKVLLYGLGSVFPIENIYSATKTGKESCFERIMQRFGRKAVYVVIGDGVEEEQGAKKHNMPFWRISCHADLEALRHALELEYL
Target sequence (Q15475 whole entry, looked up): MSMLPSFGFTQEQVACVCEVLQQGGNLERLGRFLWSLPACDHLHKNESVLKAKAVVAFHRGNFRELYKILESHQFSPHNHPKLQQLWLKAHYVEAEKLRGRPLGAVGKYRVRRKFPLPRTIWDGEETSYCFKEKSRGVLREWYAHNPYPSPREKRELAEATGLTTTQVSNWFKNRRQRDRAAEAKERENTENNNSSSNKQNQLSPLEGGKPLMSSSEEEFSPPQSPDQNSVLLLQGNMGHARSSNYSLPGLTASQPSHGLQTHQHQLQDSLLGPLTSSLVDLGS
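GST-Six1 + His-Eya2 (5X stock: 250/500 nM); Tris pH 8.0, 300 mM NaCl, 0.05% BSA, 0.02% Tween 20; GSH donor/Ni acceptor beads; 1 h 37 °C dark; AlphaScreen readout.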
Gal4-VP16 FLuc = inhibits Gal4-VP16 luciferase reporter, ROR gamma counter-screen; AID 2546; Potency, µM (highest dose often 53.6 µM), without a hit: top-dose activity, negative = inhibition, hits mostly inhibitors; 310,000 compounds, 3.5% hits; Drosophila S2 Gal4-VP16 UAS-luciferase, luminescence, 20 h;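 further: Gal4-VP16 expression switched on by copper sulfate through the metallothionein promoter; potency means the concentration at half of the fitted maximal effect; on the % scale 0 is the no-effect control and ±100 the full control effect; nearly all actives have a fitted effect of over 50% in size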
CtBP-E1A inh = inhibitors of CtBP/E1A interaction. AlphaScreen GST-E1A/His-CtBP binding, 1536-well; active compounds read low. activity change, % (concentration not given with the values). 340,000 compounds, 0.49% hits; in the data active means activity change below about -65%; inconclusive means mostly about -30% to -63%; further: on the % scale 0 is the no-effect control and ±100 the full control effect
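AlphaScreen with 125 nM GST-E1A and 125 nM His-CtBP (5X stocks) in Tris pH 8.0, 300 mM NaCl, BSA, Tween 20, TCEP. Compounds preincubated 2 h at 37 deg C, then glutathione donor/nickel acceptor beads added for 1 h at 37 deg C in dark.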
Active calls of the source: *; ? = inconclusive; . = no result shown; [ ] = remark or other dose. Shown are actives, neighbours in structure and some others; about 5.4% of the full set was active somewhere. Unless noted, the call rests on the fitted dose curve; in most records, active means well fitted curve in the direction sought with a large enough effect; inconclusive means small, poorly fitted or top-dose-only effect, or another doubt; inactive means no such curve, though single readings can be large; an effect the other way counts as inactive or inconclusive.

SMILES	p53 reactivator	RORgamma inh	Six1-Eya2 inh	Gal4-VP16 FLuc	CtBP-E1A inh
O=C(COc1ccccc1)NNc1nc2c(F)cc(F)cc2s1	-3%	13µM*	5	0%	7
C=CC[n+]1ccc(/C=C2\C=Cc3cc(C)ccc3N2CC)c2ccccc21	0%	1.3µM*	-73*	1.3µM*	-21
O=C(CCCCCNC(=O)N1CCn2c1nc1ccccc12)NCc1ccc(F)cc1	3%	0%	-1	3%	5
CCOC(=O)C1CCCN(C(=O)c2cccc(S(=O)(=O)N(C)c3c(C)n(C)n(-c4ccccc4)c3=O)c2)C1 (configuration not stated)	?	10%	14	-5%	-9
COc1ccc(OC)c(-n2c(-c3ccc(C)cc3)n[nH]c2=S)c1	-6%	4µM*	5	?	7
O=C(/C=C/c1ccc([N+](=O)[O-])cc1)OCC(=O)N1CCCCCC1	10%	.	-10	.	-72*
CC(C(=O)c1ccc(-c2ccccc2)cc1)[n+]1ccccc1 (configuration not stated)	-12%	?	6	-6%	-2
CC(C)(C)C1CCc2c(sc(NC(=O)c3cc(C4CC4)on3)c2C#N)C1 (configuration not stated)	-1%	5.6µM*	0	?	1
CC(C)C(=O)N1CCN(c2ccccc2NC(=S)NC(=O)c2cccs2)CC1	-4%	14µM*	-27	?	-11
Cc1ccc(C(=O)NC(=S)Nc2ccccc2C(F)(F)F)cc1C	3%	2.5µM*	-15	13µM*	-7
O=C(C1CCCO1)N1CCN(c2ccccn2)CC1 (configuration not stated)	0%	-2%	3	3%	6
Fc1ccc2nc(Nc3ccccc3)sc2c1	?	-40%	-13	-7%	-10
CC1=NN(c2ccc(C(=O)O)cc2)C(=O)/C1=C\c1ccc(OC(=O)c2cccs2)cc1	-6%	11µM*	?	-1%	.
Cc1cc(NCc2ccccn2)n2nc(C)c(-c3ccccc3)c2n1	6%	0.71µM*	-6	0.32µM*	-8
Cc1nc2ccc(Br)cn2c1C(=O)N/N=C\c1ccc(C(C)C)cc1	0%	5.6µM*	0	5µM*	.
CCCCCCC#Cc1cc(OC)c(OC)cc1C(N1CC(C)c2ccccc21)N1CC(C)c2ccccc21 (configuration not stated)	.	9%[10 µM]	.	-11%[10 µM]	.
COc1cc(OC)cc(C(=O)N/N=C/c2ccc(OC)c(COc3ccc(F)cc3)c2)c1	3%	4µM*	-4	?	-1
CCc1nnc(NC(=O)c2ncc(Cl)c(Cl)c2Cl)s1	17%	3.2µM*	10	4µM*	-4
CCOC(=O)c1ccccc1NC(=S)N1CCC(C)CC1	9%	13µM*	4	?	5
COc1ccc(NC(=O)CN2C(=O)C3CC=CCC3C2=O)cc1Cl (configuration not stated)	.	.	1	.	2
CC(=O)Oc1ccccc1C(=O)NC(C)CCc1ccccc1 (configuration not stated)	0%	?	6	?	0
CCN(CC)C(=O)c1cc([N+](=O)[O-])cc2c1-c1ccc([N+](=O)[O-])cc1C2=C(C#N)C#N	-13%	?	-17	20µM*	-23
CN(C(=O)c1ccc(-c2ccccc2)cc1)C1CCCCC1	.	.	-7	.	4
N=C1/C(=C\c2ccc(SCc3ccccc3)o2)C(=O)N=C2SC=NN12	8%	-10%	-16	9%	.
O=CN1CCN(C(=S)NC(=O)c2ccc(Cl)cc2)CC1	.	.	16	.	3
SMILES	p53 reactivator	RORgamma inh	Six1-Eya2 inh	Gal4-VP16 FLuc	CtBP-E1A inh
O=C(Cc1ccccc1)Nc1nc2ccccc2[nH]1	?	13µM*	0	16µM*	6
CCn1c2ccc(C)cc2c2nnc(NN)nc21	-2%	1.6µM*	-29	-7%	15
Cc1cc(C)c2c(=O)n3c(nc2c1)C(Cc1ccc(O)cc1)NC(=O)c1cc2ccccc2cc1-3 (configuration not stated)	.	.	-8	.	-7
Nc1ccc(C(=O)N/N=C\C=C\c2cccc([N+](=O)[O-])c2)cc1	-9%	?	-13	-11%	-10
COc1ccc(Cc2nc3ccc(C(=O)N4C[C@@H](C)O[C@@H](C)C4)cc3o2)cc1OC	?	?	0	?	-1
Cc1cccc(-n2c(-c3csc(C)c3)n[nH]c2=S)c1	2%	4µM*	-2	8.9µM*	6
CCCCN(Cc1ccco1)C(=O)Cn1ncc2c(=O)oc3ccc(C)cc3c21	2%	1.4µM*	8	-3%	-2
Cc1cc(S(=O)(=O)NCc2ccncc2)c(C)cc1Br	6%	-25%	2	10µM*	-3
Cc1nn(-c2ccccc2)c(N2CCCC2)c1/C=N/NC(=O)c1cc(-c2ccccc2)nc2ccccc12	15%	15%	?	-19%	-17
Cc1cc(C(=O)N/N=C/c2ccc3c(c2)OCO3)c2ccccc2n1	3%	-17%	-16	1%	-10
COc1ccc(N(CC(=O)Nc2cc(C)ccc2C)S(=O)(=O)c2ccccc2[N+](=O)[O-])c(OC)c1	0%	22%	-7	-1%	-9
CCCCc1ccc(NC(=O)C(C)CC)cc1 (configuration not stated)	5%	1.4µM*	8	4µM*	14
CC(=O)c1ccc(N(C)C)cc1	1%	6%	-2	15%	4
Cc1cc(=O)nc2c3ccccc3n(CC(=O)NCCCN3CCCC3=O)n12	4%	-20%	0	-5%	0
O=S1(=O)C=C(Sc2nc3ccccc3s2)c2ccccc21	-19%	4.5µM*	-22	2.8µM*	-6
O=C(Nc1nnc(C2CC2)s1)C1Cc2ccccc2CN1S(=O)(=O)c1cccs1 (configuration not stated)	18%	1.4µM*	?	?	?
Cc1ccc2nc(N(CCCN(C)C)C(=O)c3ccc(S(=O)(=O)N4CCc5ccccc5C4)cc3)sc2c1	9%	10µM*	?	13µM*	?
CN(C)CCC(=O)c1ccc2c(c1)OCO2	-26%	2.2µM*	2	6.3µM*	3
CCCCCCC(=O)N(O)C1CC(=O)N(c2ccc(C)cc2)C1=O (configuration not stated)	-10%	11µM*	-2	?	-14
CCN(CC(=O)NC(C)(C)C)Cc1nc2c(Br)cc(Br)cc2c(=O)[nH]1	0%	0.71µM*	-14	3.2µM*	-17
O=c1[nH][nH]c(-c2ccccc2)c1-c1ccccc1	.	.	-3	.	0
Cc1ccc(C)c(N2CCN(C(=S)Nc3ccc4nc(N5CCN(C)CC5)cc(C)c4c3)CC2)c1	10%	11µM*	4	?	-3
Cc1cccc(C(=O)CC(=O)c2cc(Cl)ccc2O)c1	29%	?	-8	?	3
CC(C)C1CC(C(F)(F)F)n2nc(C(=O)O)cc2N1 (configuration not stated)	11%	8%	-5	5%	-10
O=C1C(NS(=O)(=O)c2ccccc2)=C(N2CCN(c3ccc(F)cc3)CC2)C(=O)c2ccccc21	-1%	-8%	-77*	-1%	-88*
Cc1cc(C(=O)COC(=O)c2ccc(O)cc2)c(C)n1CC1CCCO1 (configuration not stated)	-1%	7.1µM*	-5	-21%	4

Assay outcomes: PubChem BioAssay, National Center for Advancing Translational Sciences (NCATS)
